Laboratory results reported in the antibiotic and cytotoxicity screens of Wong et al. (2023).
Hit rate of the full screen: of about 39,000 compounds, about 3,300 (8.5%) were called active. The sample as a whole holds a higher share of actives than the screen did.

The molecules below were run on HepG2 (assay: cytotoxicity call (relative viability < 0.9)). Conditions: 10 µM.
With `Cc1ccc(S(=O)(=O)N[C@@H](Cc2ccccc2)C(=O)NCCCn2cc(-c3ccc(C(=O)NO)s3)nn2)cc1` the cytotoxicity call was “inactive”.
`COc1ccc(CN(C)C[C@H]2OCCCC[C@@H](C)Oc3ccc(NC(=O)Nc4ccc(C(F)(F)F)cc4)cc3C(=O)N([C@@H](C)CO)C[C@H]2C)cc1` was tested, and the cytotoxicity call was “active”.
For `COc1ccc(S(=O)(=O)N2C[C@@H](O)COC[C@H]3O[C@H](CC(=O)NCCN4CCCCC4)CC[C@@H]32)cc1`, the cytotoxicity call was “inactive”.
`Cc1noc(C)c1S(=O)(=O)N(C)C[C@H]1OCCCC[C@H](C)Oc2ccc(NC(=O)Nc3ccccc3)cc2C(=O)N([C@H](C)CO)C[C@@H]1C` was tested, and the cytotoxicity call was “inactive”.
For `COc1ccc([Si](C)(C)[C@@H]2[C@@H](CC(=O)N3Cc4ccccc4C[C@H]3CO)O[C@]3(C(=O)N(Cc4ccc(I)cc4)c4ccccc43)[C@H]2C)cc1`, the cytotoxicity call was “inactive”.
With `Cc1ccc(S(=O)(=O)Nc2ccc3c(c2)C(=O)N([C@H](C)CO)C[C@H](C)[C@@H](CN(C)C(=O)Nc2ccc4c(c2)OCO4)OCCCC[C@@H](C)O3)cc1` the cytotoxicity call was “inactive”.
In the case of `O=c1c(O)c(-c2ccccc2)oc2cc(O)ccc12`, the cytotoxicity call is reported as “inactive”.
For `C[C@@H]1CN([C@H](C)CO)C(=O)c2c(c3ccccc3n2C)-c2ccccc2CO[C@H]1CN(C)Cc1cccc(F)c1`, the cytotoxicity call was “inactive”.
In the case of `C[C@H]1CN([C@@H](C)CO)C(=O)c2cc(NC(=O)Nc3ccc(C(F)(F)F)cc3)ccc2O[C@@H]1CN(C)Cc1ccccc1`, the cytotoxicity call is reported as “inactive”.
For `COCc1cc(C)nc(N)c1C#N`, the cytotoxicity call was “inactive”.
`O=C(O)CCc1n[nH]c(=S)[nH]c1=O` was tested, and the cytotoxicity call was “inactive”.
In the case of `CC(C)(C)c1nc[nH]c1/C=c1\[nH]c(=O)/c(=C/c2ccccc2)[nH]c1=O`, the cytotoxicity call is reported as “inactive”.
`CC(C)NC(=O)N(C)C[C@H]1Oc2ccc(NC(=O)Cc3ccccc3)cc2CC(=O)N([C@H](C)CO)C[C@H]1C` was tested, and the cytotoxicity call was “inactive”.
`Cc1ccc(S(=O)(=O)Nc2ccc3c(c2)C(=O)N([C@@H](C)CO)C[C@H](C)[C@@H](CN(C)Cc2ccc(Cl)c(Cl)c2)OCCCC[C@@H](C)O3)cc1` was tested, and the cytotoxicity call was “active”.
`C[C@@H]1CN([C@@H](C)CO)C(=O)c2cccc(NC(=O)C3CCOCC3)c2O[C@H]1CN(C)Cc1ccccc1` was tested, and the cytotoxicity call was “inactive”.
In the case of `C[C@@H]1CN([C@@H](C)CO)C(=O)c2cccc(NC(=O)Nc3cccc4ccccc34)c2O[C@@H]1CN(C)S(=O)(=O)c1cccs1`, the cytotoxicity call is reported as “inactive”.
`Cc1noc(C)c1S(=O)(=O)Nc1ccc2c(c1)C(=O)N([C@@H](C)CO)C[C@@H](C)[C@@H](CN(C)Cc1ccc3c(c1)OCO3)O2` was tested, and the cytotoxicity call was “inactive”.
In the case of `COc1ccc(S(=O)(=O)N(C)C[C@H]2Oc3ccc(NS(=O)(=O)c4c(C)noc4C)cc3CC(=O)N([C@H](C)CO)C[C@@H]2C)cc1`, the cytotoxicity call is reported as “inactive”.
With `Cc1cccnc1[C@@H](NC(=O)C1CCN(CCOc2ccc(Cl)cc2Cl)CC1)c1ccc(Cl)cc1` the cytotoxicity call was “inactive”.
For `C[C@H](CO)N1C[C@H](C)[C@@H](CN(C)S(C)(=O)=O)Oc2ccc(NC(=O)Cn3cnnn3)cc2CC1=O`, the cytotoxicity call was “inactive”.
`C[C@H]1CN([C@@H](C)CO)C(=O)Cc2cc(NC(=O)Nc3ccc(C(F)(F)F)cc3)ccc2O[C@@H]1CN(C)Cc1ccncc1` was tested, and the cytotoxicity call was “active”.
`O=C1OCC=C[C@H]2O[C@@]34C=CCN(CCN5CCOCC5)C(=O)[C@H]3N(CCCCCCO)C(=O)[C@@H]4[C@@H]12` was tested, and the cytotoxicity call was “inactive”.
In the case of `Cc1ccc(S(=O)(=O)Nc2ccc3c(c2)C(=O)N([C@H](C)CO)C[C@@H](C)[C@H](CN(C)C(=O)Nc2cccc4ccccc24)OCCCC[C@H](C)O3)cc1`, the cytotoxicity call is reported as “active”.
For `C=CCN1C(=O)[C@]2(O[C@H](CCn3cc(CCO)nn3)[C@@H]([Si](C)(C)c3ccc(OC)cc3)[C@@H]2C)c2cc(N3CCC3=O)ccc21`, the cytotoxicity call was “inactive”.
In the case of `O=C(C[C@@H]1CC[C@@H]2[C@H](COC[C@H](O)CN2C(=O)Nc2ccc(Cl)c(Cl)c2)O1)NCc1ccc(Cl)c(Cl)c1`, the cytotoxicity call is reported as “inactive”.
`C[C@@H]1CN([C@H](C)CO)C(=O)Cc2cc(NC(=O)Nc3ccc4c(c3)OCO4)ccc2O[C@@H]1CN(C)C(=O)Nc1ccc(C(F)(F)F)cc1` was tested, and the cytotoxicity call was “active”.
With `C[C@H](CO)N1C[C@H](C)[C@@H](CN(C)Cc2ccc(Oc3ccccc3)cc2)Oc2c(NC(=O)CCCCCC(=O)Nc3ccccc3N)cccc2C1=O` the cytotoxicity call was “inactive”.
With `C=CC(C)(O)CCC1C(C)(O)CCC2C(C)(C)CCCC21C` (configuration not stated) the cytotoxicity call was “inactive”.
For `C[C@H]1CN([C@@H](C)CO)C(=O)c2cc(NS(C)(=O)=O)ccc2O[C@@H]1CN(C)Cc1ccc(C(F)(F)F)cc1`, the cytotoxicity call was “inactive”.
For `Cc1ccc(S(=O)(=O)Nc2ccc3c(c2)C(=O)N([C@@H](C)CO)C[C@@H](C)[C@@H](CN(C)CC2CC2)O3)cc1`, the cytotoxicity call was “inactive”.
`COCCOC(=O)N1C(=O)[C@@]2(c3cc(C#CC4=CCCCC4)ccc31)[C@H](c1ccc(OCCO)cc1)N1[C@H](c3ccccc3)[C@H](c3ccccc3)OC(=O)[C@H]1[C@@H]2C(=O)N1CCN(c2ncccn2)CC1` was tested, and the cytotoxicity call was “inactive”.
`COc1ccc(CN(CCN(C)C)c2ncccn2)cc1.Cl` was tested, and the cytotoxicity call was “inactive”.
`Cc1ccccc1S(=O)(=O)N1C[C@@H](O)COC[C@@H]2O[C@H](CC(=O)NCCc3ccncc3)CC[C@H]21` was tested, and the cytotoxicity call was “inactive”.
With `C[C@H]1CN([C@@H](C)CO)C(=O)c2cc(NC(=O)Nc3ccc(C(F)(F)F)cc3)ccc2O[C@@H]1CN(C)Cc1ccc(C(F)(F)F)cc1` the cytotoxicity call was “active”.
`C[C@@H]1CCCCO[C@H](CN(C)C(=O)NC2CCCCC2)[C@H](C)CN([C@@H](C)CO)C(=O)c2cc(NC(=O)c3ccccc3)ccc2O1` was tested, and the cytotoxicity call was “inactive”.
For `N#C/C(=N\O)C(=O)c1ccco1`, the cytotoxicity call was “inactive”.
In the case of `C[C@@H]1CN([C@@H](C)CO)C(=O)c2cc(NC(=O)Nc3ccc4c(c3)OCO4)ccc2O[C@@H]1CN(C)Cc1ccc(C(F)(F)F)cc1`, the cytotoxicity call is reported as “inactive”.
For `COc1cccc(NC(=O)N[C@H]2CC[C@@H](CC(=O)N3CCOCC3)O[C@H]2CO)c1`, the cytotoxicity call was “inactive”.
With `C[C@@H]1CN([C@@H](C)CO)C(=O)Cc2cc(NC(=O)CCN3CCOCC3)ccc2O[C@H]1CN(C)C(=O)Nc1ccc2c(c1)OCO2` the cytotoxicity call was “inactive”.
With `C[C@H](CO)N1C[C@H](C)[C@H](CN(C)CC2CCCCC2)OCCCC[C@H](C)Oc2ccc(NC(=O)NC3CCCCC3)cc2C1=O` the cytotoxicity call was “inactive”.
With `C[C@@H]1CCCCO[C@@H](CN(C)S(=O)(=O)c2ccc(Cl)cc2)[C@H](C)CN([C@@H](C)CO)C(=O)c2cc(NC(=O)CCC(F)(F)F)ccc2O1` the cytotoxicity call was “active”.
`C[C@H]1CCCCO[C@@H](CN(C)C(=O)Nc2ccc(C(F)(F)F)cc2)[C@@H](C)CN([C@@H](C)CO)C(=O)c2cc(NC(=O)c3ccccc3)ccc2O1` was tested, and the cytotoxicity call was “inactive”.
In the case of `C[C@H]1CN([C@@H](C)CO)C(=O)c2cc(NC(=O)Nc3ccc(C(F)(F)F)cc3)ccc2O[C@@H]1CN(C)CC1CCCCC1`, the cytotoxicity call is reported as “inactive”.
In the case of `C[C@@H]1[C@@H]([Si](C)(C)F)[C@H](CCn2cc([C@H](O)c3ccccc3)nn2)O[C@@]12C(=O)N(c1ccccc1)c1ccccc12`, the cytotoxicity call is reported as “active”.
With `C[C@H](CO)N1C[C@H](C)[C@H](CN(C)C(=O)Nc2ccc3c(c2)OCO3)Oc2c(NC(=O)c3ccncc3)cccc2C1=O` the cytotoxicity call was “inactive”.
`C[C@H]1CN([C@@H](C)CO)C(=O)Cc2cc(NC(=O)NC3CCCCC3)ccc2O[C@@H]1CN(C)C(=O)Nc1cccc2ccccc12` was tested, and the cytotoxicity call was “inactive”.
`COc1ccc(S(=O)(=O)N2C[C@H](O)COC[C@H]3O[C@@H](CC(=O)NCCCN(C)C)CC[C@@H]32)cc1` was tested, and the cytotoxicity call was “inactive”.
For `C[C@@H]1CN([C@H](C)CO)C(=O)c2cccc(NC(=O)C3CC3)c2O[C@H]1CN(C)Cc1ccc(Oc2ccccc2)cc1`, the cytotoxicity call was “inactive”.
For `C[C@H](CO)N1C[C@H](C)[C@@H](CN(C)C(=O)Nc2ccc(C(F)(F)F)cc2)Oc2ccc(NS(C)(=O)=O)cc2C1=O`, the cytotoxicity call was “inactive”.
For `CC(C)NC(=O)N(C)C[C@H]1Oc2ccc(NC(=O)CCCN(C)C)cc2CC(=O)N([C@@H](C)CO)C[C@@H]1C`, the cytotoxicity call was “inactive”.
With `CO[C@@H]1CN(C)C(=O)c2ccc(NC(=O)Nc3ccc(Cl)cc3)cc2OC[C@H](C)N(C(=O)Nc2c(C)noc2C)C[C@@H]1C` the cytotoxicity call was “inactive”.
With `O=C1OCCN1N=Cc1ccc([N+](=O)[O-])o1` the cytotoxicity call was “active”.
In the case of `C[C@@H]1CCCCO[C@H](CN(C)S(C)(=O)=O)[C@@H](C)CN([C@H](C)CO)C(=O)c2cc(NC(=O)Nc3ccc(C(F)(F)F)cc3)ccc2O1`, the cytotoxicity call is reported as “inactive”.
With `C[C@@H]1CN([C@@H](C)CO)C(=O)Cc2cc(NC(=O)Nc3ccc(F)cc3)ccc2O[C@@H]1CN(C)Cc1ccc(Cl)c(Cl)c1` the cytotoxicity call was “active”.
In the case of `O=C(C1=C[C@@H](C2CC2)C[C@@H](OCc2ccc(CO)cc2)O1)N1CCN(Cc2ccc3c(c2)OCO3)CC1`, the cytotoxicity call is reported as “inactive”.
For `Nc1ncccc1-c1nc2ccc(-c3ccccc3)nc2n1-c1ccc(C2(N)CCC2)cc1`, the cytotoxicity call was “active”.
With `Cc1ccc(S(=O)(=O)N(C)C[C@@H]2Oc3ccc(NC(=O)NC(C)C)cc3CC(=O)N([C@@H](C)CO)C[C@H]2C)cc1` the cytotoxicity call was “inactive”.
